# PubChem BioAssay AID720596 (The Scripps Research Institute Molecular Screening Center, 2013)
# Screen size: about 370,000 compounds; about 1,600 (0.43%) were called active. Cut-off read from the data, not from the text of the source: active = inhibition above about 24%; inactive = the rest. What follows is part of a selection rich in actives, with near analogues and random picks from the rest.
# Target: Major prion protein (Homo sapiens) (UniProt P04156)
# Test: reduces human prion protein on the cell surface, primary screen, cell-based, TR-FRET (AID 720596); note: 0% = median of the test wells and 100% = reference compound wells
# Conditions: cell surface PrPC, TR-FRET read-out; at 13.8 µM; hits give high values
row,SMILES,inhibition
1,CC12CN(Cc3ccccc3)CC(C)(CN(Cc3ccccc3)C1)C2=NO,-7.09% (inactive)
2,CC(C)(C)c1ccc(C(=O)Nc2cc(Cl)c(Br)cc2C(=O)O)cc1,21% (inactive)
3,O=C(NC(Nc1nc2ccc([N+](=O)[O-])cc2s1)(C(F)(F)F)C(F)(F)F)c1ccccc1,43.8% (active)
4,Cc1ccsc1C(=O)OCC(=O)Nc1cccc(F)c1,25.2% (active)
5,O=C(c1ccc(-c2ccccc2)cc1)C1CCCN(C(=O)c2cncs2)C1 (stereo not drawn),6.46% (inactive)
6,O=C(Nc1ccc(Cl)cc1)c1cc2nc(C3CC3)cc(C(F)(F)F)n2n1,-1.38% (inactive)
7,CCOC(=O)c1c(-c2ccccc2)oc2cc(Br)c(O)cc12,58.6% (active)
8,CC(C)CC(N=C1NC(C)(C)Cc2ccccc21)C(=O)O (stereo not drawn),-0.6% (inactive)
9,Cc1cccc(C(=O)C(O)(c2ccccc2)C2CCCCC2=O)c1 (stereo not drawn),-5.23% (inactive)
10,CN1/C(=C\C(=O)c2oc3ccccc3c2N)C(C)(C)c2ccccc21,51.8% (active)
11,CCCC[C@H]1C2CC(OC(=O)NCc3ccccc3)C(C2)[C@H]2CCCCN21 (stereo partly drawn),-9.6% (inactive)
12,CCCCCCCC(=O)NC(Nc1ccccc1OC)C(Cl)(Cl)Cl (stereo not drawn),1.28% (inactive)
13,CN(C)C(=O)CCc1ccc2c3c([nH]c2c1)[C@]1(C)[C@@H](C(=O)N2CCCCC2)C[C@H](CC(=O)NCCC2=CCCCC2)C(=O)N1CC3,-3.09% (inactive)
14,Cc1ccc(Cc2cncc(O)c2)cc1S(=O)(=O)O,-7.2% (inactive)
15,Cc1ccc(SC(CC(=O)c2ccc(C(C)(C)C)cc2)C(=O)O)cc1 (stereo not drawn),-2% (inactive)
16,O=C(COC(=O)c1ccccc1SCC(=O)NC1CCCCC1)NC1CCCCC1,52.2% (active)
17,COc1ccc(-c2cc(-c3nnc(SCc4ccc([N+](=O)[O-])cc4)n3N)[nH]n2)cc1,0.13% (inactive)
18,O=C(CN1C(=O)C2C3C=CC(C3)C2C1=O)Nc1nc(-c2ccccn2)cs1 (stereo not drawn),2.72% (inactive)
19,CCCCCn1nnnc1-c1nc2cc3ccccc3cc2[nH]c1=O,-2.3% (inactive)
20,O=C(CSc1nc2c(c(=O)[nH]1)CCCC2)N1CCCCC1,3.4% (inactive)

row,SMILES,inhibition
1,N#Cc1c(-c2cccs2)nc(SCC(=O)c2ccc(Br)cc2)[nH]c1=O,49.9% (active)
2,O=c1[nH]cccc1-c1nc2ccccc2n1Cc1ccc(Cl)cc1,48.8% (active)
3,CC(C)n1c(=S)[nH]c2cc(C(F)(F)F)ccc21,-2.04% (inactive)
4,Cc1ccc(C)c2[nH]c(=O)c(CCNC(=O)c3cccs3)cc12,1.05% (inactive)
5,CCCc1nc(SCC(=O)Nc2ccc(S(=O)(=O)N(C)C)cc2)c2ccccc2n1,52.8% (active)
6,Cc1cc2ccccc2n1CCNC(=O)COc1ccc2ccccc2c1,45.2% (active)
7,N#Cc1ccccc1Sc1ccccc1C(=O)OCC(=O)NC1CCCCC1,-7.2% (inactive)
8,CCN(C(=O)[C@@H](C1CC1)[C@@H](O)c1ccc2ccccc2c1)c1ccccc1,-3.85% (inactive)
9,COc1ccc(CCNC(=O)COc2ccc3c(c2)OCO3)cc1,-3.21% (inactive)
10,CCN(CC)c1ccc(S(=O)(=O)N2CCOCC2)cc1NC(=O)CSc1cccc[n+]1[O-],-5.4% (inactive)
11,Clc1ccc(-c2cc(COc3ccccc3)no2)cc1Cl,-6.65% (inactive)
12,CCN(CC)c1ccc(C(=O)NNC(=O)CCc2nc3ccccc3c(=O)[nH]2)cc1,1.99% (inactive)
13,C=CCOc1cccc(C2C(C(=O)c3ccc(C)o3)=C(O)C(=O)N2CCN2CCOCC2)c1 (stereo not drawn),-10.8% (inactive)
14,CCOc1ccc(C2/C(=C(/O)c3ccc4c(c3)CC(C)O4)C(=O)C(=O)N2CCCn2ccnc2)cc1 (stereo not drawn),1.98% (inactive)
15,Cn1cc(CN2CCCCC2c2ccccn2)c(-c2ccc3c(c2)OCCO3)n1 (stereo not drawn),-3.25% (inactive)
16,CCCCN(CC)C(=O)C1CCCN(S(=O)(=O)c2cccc3nsnc23)C1 (stereo not drawn),-27.1% (inactive)
17,Cc1noc(C)c1NC(=O)Nc1ccc2c(c1)C(=O)N([C@H](C)CO)C[C@H](C)[C@@H](CN(C)S(=O)(=O)c1cn(C)cn1)O2,3.79% (inactive)
18,COc1cc(-n2c(=S)[nH]c3ccc(C)cc3c2=O)c(Cl)cc1Cl,41% (active)
19,Cc1ccc(S(=O)(=O)N2CCOCC2)cc1NC(=O)c1ccncc1,7.08% (inactive)
20,CCOC(=O)c1c(C)oc2cc(Br)c(OCC(N)=O)cc12,-4.57% (inactive)

row,SMILES,inhibition
1,O=C(CNC(=O)c1ccccc1)OC(C(=O)Nc1cc([N+](=O)[O-])ccc1F)c1ccccc1 (stereo not drawn),9.58% (inactive)
2,CC(=O)c1ccc(NC(=O)c2sc3nc4n(c(=O)c3c2C)CCCCC4)cc1,7.05% (inactive)
3,N#CC1=C(N)Oc2[nH]c(=S)[nH]c(=O)c2C12C(=O)Nc1ccccc12 (stereo not drawn),-0.84% (inactive)
4,COc1ccc(C[C@H]2CN3C(=NC[C@H]3C)N2CCNC(=O)CCC2CCCCC2)cc1,-0.91% (inactive)
5,COc1cc(C(=O)N2Cc3ccc(Br)cc3-n3nncc3C2)cc(OC)c1OC,-0.36% (inactive)
6,NC(=O)C1CCN(C(=O)c2ccc3c(=O)n(Cc4cccc(Br)c4)c(=S)[nH]c3c2)CC1,9.5% (inactive)
7,O=C(Cc1ccccc1)Nc1cccc(NC(=O)c2ccccc2)c1,30.2% (active)
8,COc1ccc(NC(=O)CN(C)C(=O)c2cc(C3CC3)nn2-c2ccccc2)cc1,10.2% (inactive)
9,O=C(Nc1cc(F)cc(F)c1)OC1CCC12CCC(c1ccccc1)CC2 (stereo not drawn),4.41% (inactive)
10,CC(=O)NC(NC(=S)Nc1c(C)n(C)n(-c2ccccc2)c1=O)C(Cl)(Cl)Cl (stereo not drawn),-1.39% (inactive)
11,Cc1cccc(NC(=O)c2cc3c(C)nn(-c4ccccc4)c3s2)c1,-2.71% (inactive)
12,NC(=O)C1CCN(Cc2nc3c(Br)cc(Br)cc3c(=O)[nH]2)CC1,28.2% (active)
13,Nc1nc(NC(=O)/C=C/c2ccc(F)cc2)nn1-c1ccccc1,-4.74% (inactive)
14,OCC1(CO)CC2(C1)CC(CO)(CO)C2,2.39% (inactive)
15,CCc1nc(SCC(=O)NNC(=O)c2ccc(C)cc2)c2ccccc2n1,97.6% (active)
16,N#Cc1c(-c2ccc(F)cc2)cc(C2CC2)nc1SCC(=O)c1cccs1,8.6% (inactive)
17,COc1ccc(S(=O)(=O)N2CCCC(C(=O)N3CCN(C)CC3)C2)cc1C (stereo not drawn),2.94% (inactive)
18,Nc1[nH]c(C(=O)c2ccc(Br)cc2)c(-c2ccc3c(c2)OCO3)c1C(=O)NCCc1c[nH]c2ccccc12,-5.16% (inactive)
